Reference: PubChem BioAssay
For some of these results: Measured potencies and affinities stand elsewhere. The source made the active and inactive calls.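 Rule for the calls, unless noted: active = earlier screen potentiator hit that boosts the TRPC4 ion channel at some dose, with a dose response; inactive = no potentiation, no dose response, or not a prior hit.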

Tests used:
[1] = system: TRPC4 beta (transient receptor potential cation channel C4), mouse; test: activators of mouse TRPC4 channel, confirmation, cell-based, Fluo4 calcium, HEK293 TRPC4beta/mu-opioid, duplicates, 10 µM (AID 2426;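 active = fluorescence ratio normalized to control raised more than 50% in primary screen plus both repeat runs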); settings: Fluo4 calcium fluorescence, at 10 µM; active compounds read high
[2] = system: transient receptor potential cation channel C4 beta (TRPC4), mouse; test: activators of mouse TRPC4 channel, confirmation, cell-based, second round, Fluo4, HEK293 TRPC4beta/mu-opioid, 1 µM (AID 2461;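 active = primary screen active and over 50% activation in each of two duplicate runs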); settings: Fluo4 calcium fluorescence, at 1 µM; active compounds read high
[3] = system: TRPC4 (transient receptor potential cation channel C4 beta), mouse; test: positive allosteric modulators of mouse TRPC4, confirmation, cell-based, second round, Fluo-4, HEK293 TRPC4beta/mu-opioid, 1 µM (AID 2554;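 active = primary screen hit whose fluorescence ratio, in both repeats, exceeds the weak agonist control mean by 3 SD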); settings: DAMGO EC20, Fluo-4 calcium flux, at 1 µM; active compounds read high
[4] = system: TRPC4 beta (transient receptor potential cation channel C4), mouse; test: positive allosteric modulators of mouse TRPC4, confirmation, cell-based, Fluo-4, HEK293 TRPC4beta/mu-opioid (AID 2555;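 active = primary screen hit whose calcium fluorescence ratio, in both repeats, exceeds the weak agonist control mean by 3 SD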); settings: DAMGO EC20, Fluo-4 calcium flux, at 10 µM; active compounds read high
[5] = target: Short transient receptor potential channel 4 (Mus musculus) (UniProt Q9QUQ5); test: inhibitors of mouse TRPC4 channel, confirmation, cell-based, Fluo4, HEK293 TRPC4beta/mu-opioid (AID 2636;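 active = calcium signal cut by more than 3 SD below the full-agonist control yet still positive, in both repeats and the earlier primary screen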); settings: DAMGO, Fluo4 calcium flux, at 10 µM; active compounds read high
[6] = target: Short transient receptor potential channel 4 (Mus musculus) (UniProt Q9QUQ5); test: inhibitors of mouse TRPC4 channel, confirmation, cell-based, second round, Fluo4, HEK293 TRPC4beta/mu-opioid, 1 µM (AID 2637;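 active = calcium signal ratio cut to more than 3 SD under the fully stimulated control mean yet still positive, in both repeats and the primary screen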); settings: Fluo4 calcium flux, DAMGO, at 1 µM; active compounds read high
[7] = target: Short transient receptor potential channel 4 (Mus musculus) (UniProt Q9QUQ5); test: mouse TRPC4 channel activators, dose response, cell-based, HEK293 TRPC4/mu-opioid, Fluo-4 calcium (AID 434937;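 active = primary screen activator hit with a dose response curve and TRPC4 channel activation at any tested dose; inactive = no activation, no dose response, or not a primary hit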)
[8] = target: Short transient receptor potential channel 4 (Mus musculus) (UniProt Q9QUQ5); test: TRPC4 positive allosteric modulators, dose response, cell-based, HEK293 TRPC4/mu-opioid, Fluo-4 calcium, EC20 DAMGO (AID 434941);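 note: calcium entry triggered by an EC20 dose of DAMGO at the co-expressed mu-opioid receptor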
[9] = target: Short transient receptor potential channel 4 (Mus musculus) (UniProt Q9QUQ5); test: mouse TRPC4 channel inhibitors, dose response, cell-based, HEK293 TRPC4/mu-opioid, Fluo-4 calcium (AID 434942;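 active = primary screen inhibitor hit that blocks the TRPC4 channel at some tested dose, yielding a dose curve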)
[10] = target: Short transient receptor potential channel 6 (Mus musculus) (UniProt Q61143); test: inhibition of mouse TRPC6 channel, confirmation, selectivity assay for TRPC4 inhibitor project, cell-based, HEK293, membrane potential dye, duplicate (AID 434948;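 active = active in primary screen and both duplicates, each dropping signal beyond three positive-control SD with fluorescence still positive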); settings: HEK293 TRPC6, membrane potential dye fluorescence, at 10 µM, stimulated with maximal-effect acetylcholine; active compounds read high
[11] = target: Short transient receptor potential channel 6 (Mus musculus) (UniProt Q61143); test: activation of mouse TRPC6 channel, confirmation, selectivity assay for TRPC4 activator project, cell-based, HEK293, membrane potential dye, duplicate (AID 434950;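 active = membrane potential signal rise above negative control mean plus 3 SD in both duplicates, also active in the earlier TRPC4 screen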;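 for activation: 0% = buffer only wells and 100% = acetylcholine maximal-effect wells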); settings: HEK293 TRPC6, membrane potential fluorescence, at 10 µM; active compounds read high
[12] = target: Short transient receptor potential channel 6 (Mus musculus) (UniProt Q61143); test: TRPC6 potentiation by TRPC4 potentiator hits, confirmation, selectivity assay for TRPC4 potentiator project, HEK293 cells, membrane potential dye, duplicate (AID 434952;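 active = compound raising the membrane signal above positive-control mean plus 3 SD in both repeats, and a primary screen hit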); settings: HEK293 TRPC6, membrane potential dye fluorescence, at 10 µM, maximal acetylcholine added after compound; active compounds read high
[13] = target: Short transient receptor potential channel 4 (Mus musculus) (UniProt Q9QUQ5); test: calcium flux activators in TRPC4/5HT1a cells, counter-screen for TRPC4 activator project, cell-based, second counter screen, HEK293 TRPC4/5HT1a, Fluo-4 (AID 434977;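 active = calcium signal rise above buffer-control mean plus 5 SD in both duplicates, and also a hit in the primary screen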); settings: Fluo-4 calcium flux, at 10 µM; active compounds read high
[14] = calcium flux inhibitors in TRPC4/5HT1a cells, confirmation, counter-screen for TRPC4 inhibitor project, cell-based, second counter screen, HEK293 TRPC4/5HT1a, Fluo-4 (AID 434978;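 active = primary screen active whose calcium signal fell more than 3 SD beyond the full-serotonin control mean in both duplicate plates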;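 for outcome: serotonin given first at submaximal then at maximal dose after compound preincubation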); settings: Fluo-4 calcium flux, at 10 µM, serotonin added to trigger calcium flux; active compounds read high
[15] = system: TRPC4 (mouse), co-expressed with 5HT1a in HEK293; test: calcium flux potentiators in TRPC4/5HT1a cells, confirmation, counter-screen for TRPC4 potentiator project, cell-based, second counter screen, HEK293 TRPC4/5HT1a, Fluo-4 (AID 434979;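 active = signal rise over 3 SD above mean of control wells given weak agonist, in both repeats and first screen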); settings: Fluo-4 calcium flux, at 10 µM, serotonin added at its EC20 dose; active compounds read high
[16] = calcium flux activation in mu-opioid HEK293 cells, confirmation, counter-screen for TRPC4 activator project, cell-based, HEK293 mu-opioid receptor line (AID 449723;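 active = hit in primary screen, with calcium signal over 5 SD above buffer well mean in both duplicates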;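 note: counter screen cells carry the mu-opioid receptor alone and lack TRPC4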); settings: Fluo-4 calcium fluorescence, at 10 µM; active compounds read high
[17] = calcium flux enhancement in mu-opioid HEK293 cells, confirmation, counter-screen for TRPC4 allosteric potentiator project, cell-based, HEK293 mu-opioid receptor line (AID 449724;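 active = calcium signal rise more than 3 SD above the low-dose agonist control mean, in both duplicate plates and the primary screen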); settings: Fluo-4 calcium flux, at 10 µM, compound added before EC20 DAMGO stimulus; active compounds read high

Short transient receptor potential channel 4 (Mus musculus), sequence (Q9QUQ5 whole entry, looked up): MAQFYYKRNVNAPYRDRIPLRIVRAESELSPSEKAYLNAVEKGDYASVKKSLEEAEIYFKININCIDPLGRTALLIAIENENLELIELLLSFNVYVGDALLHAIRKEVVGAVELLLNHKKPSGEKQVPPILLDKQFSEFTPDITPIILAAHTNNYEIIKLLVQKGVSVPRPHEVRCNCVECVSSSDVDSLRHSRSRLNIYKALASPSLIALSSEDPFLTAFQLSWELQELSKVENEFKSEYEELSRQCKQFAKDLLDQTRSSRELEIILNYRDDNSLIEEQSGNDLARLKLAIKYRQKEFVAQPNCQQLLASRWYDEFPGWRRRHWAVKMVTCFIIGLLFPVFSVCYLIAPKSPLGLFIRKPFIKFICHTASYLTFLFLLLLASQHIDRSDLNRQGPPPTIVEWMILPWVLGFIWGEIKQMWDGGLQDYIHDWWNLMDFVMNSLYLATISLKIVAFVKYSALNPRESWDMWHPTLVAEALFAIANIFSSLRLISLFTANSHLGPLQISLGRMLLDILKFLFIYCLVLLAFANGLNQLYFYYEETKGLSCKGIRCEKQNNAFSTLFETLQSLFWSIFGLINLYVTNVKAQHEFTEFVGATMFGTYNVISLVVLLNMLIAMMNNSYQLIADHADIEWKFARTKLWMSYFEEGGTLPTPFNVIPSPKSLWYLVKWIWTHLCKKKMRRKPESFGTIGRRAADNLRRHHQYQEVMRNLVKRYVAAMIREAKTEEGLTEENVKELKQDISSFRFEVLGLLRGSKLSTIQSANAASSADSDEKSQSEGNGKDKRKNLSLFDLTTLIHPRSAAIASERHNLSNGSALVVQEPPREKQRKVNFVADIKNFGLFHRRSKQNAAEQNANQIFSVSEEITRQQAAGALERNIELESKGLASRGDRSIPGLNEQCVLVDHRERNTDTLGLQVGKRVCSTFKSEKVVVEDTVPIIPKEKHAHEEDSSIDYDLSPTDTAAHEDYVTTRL
Short transient receptor potential channel 6 (Mus musculus), sequence (Q61143 whole entry, looked up): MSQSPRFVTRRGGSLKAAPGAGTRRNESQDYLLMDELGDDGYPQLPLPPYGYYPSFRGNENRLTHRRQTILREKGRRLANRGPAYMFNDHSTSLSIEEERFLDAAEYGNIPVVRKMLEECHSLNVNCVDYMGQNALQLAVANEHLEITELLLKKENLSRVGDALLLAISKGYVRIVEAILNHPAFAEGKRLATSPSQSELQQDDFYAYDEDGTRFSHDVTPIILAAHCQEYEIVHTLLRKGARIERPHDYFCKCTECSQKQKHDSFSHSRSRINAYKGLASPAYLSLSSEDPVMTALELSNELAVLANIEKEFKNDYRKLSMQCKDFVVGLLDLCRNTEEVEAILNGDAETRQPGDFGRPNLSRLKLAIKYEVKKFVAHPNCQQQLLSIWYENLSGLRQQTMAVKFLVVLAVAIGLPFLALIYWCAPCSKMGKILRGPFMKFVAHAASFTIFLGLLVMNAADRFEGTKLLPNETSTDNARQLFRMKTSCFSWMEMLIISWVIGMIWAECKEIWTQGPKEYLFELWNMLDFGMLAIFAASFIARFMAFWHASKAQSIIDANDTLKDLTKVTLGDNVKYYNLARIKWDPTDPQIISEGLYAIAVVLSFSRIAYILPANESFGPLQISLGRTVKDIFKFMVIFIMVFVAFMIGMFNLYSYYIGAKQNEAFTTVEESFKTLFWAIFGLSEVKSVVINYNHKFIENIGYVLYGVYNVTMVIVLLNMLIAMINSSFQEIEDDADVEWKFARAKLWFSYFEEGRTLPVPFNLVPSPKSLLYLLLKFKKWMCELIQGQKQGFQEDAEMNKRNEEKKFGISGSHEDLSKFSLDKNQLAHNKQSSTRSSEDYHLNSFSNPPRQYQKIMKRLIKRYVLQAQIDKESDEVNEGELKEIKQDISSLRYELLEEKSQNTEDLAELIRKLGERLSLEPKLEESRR

N=c1oc2ccc(Cl)cc2cc1C(=O)NC1CCCCCC1
inactive: outcome [1] | outcome [2] | outcome [3] | outcome [4] | outcome [5] | outcome [6] | outcome [7] | outcome [8] | outcome [9] | outcome [10] | outcome [11] | outcome [12] | outcome [13] | outcome [14] | outcome [15] | outcome [16] | outcome [17]

CCOC(=O)c1cc(=O)n(Cc2ccccc2C)c2ccccc12
inactive: outcome [1] | outcome [2] | outcome [3] | outcome [5] | outcome [6] | outcome [7] | outcome [8] | outcome [9] | outcome [10] | outcome [11] | outcome [12] | outcome [13] | outcome [14] | outcome [16] | outcome [17]
active: potentiation [4] 74% | potentiation [15] 48.4%

c1ccc(Nc2ncnc3sc4c(c23)CCC4)cc1
active: activation [11] 30%
inactive: outcome [1] | outcome [2] | outcome [3] | outcome [4] | outcome [5] | outcome [6] | outcome [7] | outcome [8] | outcome [9] | outcome [10] | outcome [12] | outcome [13] | outcome [14] | outcome [15] | outcome [16] | outcome [17]

CCCN1Cc2cccc(C(=O)N3CCN(c4cc(Cl)ccc4C)CC3)c2C1=O
active: potentiation [4] 81% | potentiation [15] 49.8%
inactive: outcome [1] | outcome [2] | outcome [3] | outcome [5] | outcome [6] | outcome [7] | outcome [8] | outcome [9] | outcome [10] | outcome [11] | outcome [12] | outcome [13] | outcome [14] | outcome [16] | outcome [17]

CCN(CC)CCSc1nnc2c3ccccc3n(Cc3ccccc3)c2n1
inactive: outcome [1] | outcome [2] | outcome [3] | outcome [4] | outcome [5] | outcome [6] | outcome [7] | outcome [8] | outcome [9] | outcome [10] | outcome [11] | outcome [12] | outcome [13] | outcome [14] | outcome [15] | outcome [16] | outcome [17]

O=C(Nc1nnc2n1CCS2)c1ccc(Br)o1
active: potentiation [4] 80% | potentiation [15] 56.3%
inactive: outcome [1] | outcome [2] | outcome [3] | outcome [5] | outcome [6] | outcome [7] | outcome [8] | outcome [9] | outcome [10] | outcome [11] | outcome [12] | outcome [13] | outcome [14] | outcome [16] | outcome [17]

CC1CCN(CCCCOc2ccc([N+](=O)[O-])cc2)CC1
inactive: outcome [1] | outcome [2] | outcome [3] | outcome [4] | outcome [5] | outcome [6] | outcome [7] | outcome [8] | outcome [9] | outcome [10] | outcome [11] | outcome [12] | outcome [13] | outcome [14] | outcome [15] | outcome [16] | outcome [17]

O=C(Cc1cn(Cc2cccc(Cl)c2)c2ccccc12)N1CCCC1
inactive: outcome [1] | outcome [2] | outcome [3] | outcome [5] | outcome [6] | outcome [7] | outcome [8] | outcome [9] | outcome [10] | outcome [11] | outcome [12] | outcome [13] | outcome [14] | outcome [16] | outcome [17]
active: potentiation [4] 10% | potentiation [15] 29.2%

C(=N\N(Cc1ccccc1)c1ccccc1)/c1cccnc1
inactive: outcome [1] | outcome [2] | outcome [3] | outcome [4] | outcome [6] | outcome [7] | outcome [8] | outcome [9] | outcome [10] | outcome [11] | outcome [12] | outcome [13] | outcome [15] | outcome [16] | outcome [17]
active: inhibition [5] 63% | inhibition [14] 40.3%

CCCC1C(=O)Nc2ccccc2N1C(=O)c1ccc(C(C)(C)C)cc1 (stereo not drawn)
active: potentiation [15] 30.4%
inactive: outcome [1] | outcome [2] | outcome [3] | outcome [4] | outcome [5] | outcome [6] | outcome [7] | outcome [8] | outcome [9] | outcome [10] | outcome [11] | outcome [12] | outcome [13] | outcome [14] | outcome [16] | outcome [17]

Cc1ccsc1C(=O)OCC(=O)NCCNC(=O)COC(=O)c1sccc1C
inactive: outcome [1] | outcome [2] | outcome [3] | outcome [4] | outcome [5] | outcome [6] | outcome [7] | outcome [8] | outcome [9] | outcome [10] | outcome [11] | outcome [12] | outcome [13] | outcome [14] | outcome [15] | outcome [16] | outcome [17]

CCCCc1nnc(NC(=O)C2CCN(c3ncnc4sc(C)c(C)c34)CC2)s1
inactive: outcome [1] | outcome [2] | outcome [3] | outcome [4] | outcome [5] | outcome [6] | outcome [7] | outcome [8] | outcome [9] | outcome [10] | outcome [11] | outcome [12] | outcome [13] | outcome [14] | outcome [15] | outcome [16] | outcome [17]

Cc1ccc(C)c2[nH]c(=O)c(C(c3nnnn3C3CCCC3)N3CCOCC3)cc12 (stereo not drawn)
inactive: outcome [1] | outcome [2] | outcome [3] | outcome [4] | outcome [5] | outcome [6] | outcome [7] | outcome [8] | outcome [9] | outcome [10] | outcome [11] | outcome [12] | outcome [13] | outcome [14] | outcome [15] | outcome [16] | outcome [17]

Clc1ccc(OCCn2ccnc2)c(Br)c1
inactive: outcome [1] | outcome [2] | outcome [3] | outcome [5] | outcome [6] | outcome [7] | outcome [8] | outcome [9] | outcome [10] | outcome [11] | outcome [12] | outcome [13] | outcome [14] | outcome [16] | outcome [17]
active: potentiation [4] 13% | potentiation [15] 12.6%
